Inconclusive results are not listed. Calls of active or inactive are those of the source. The calls were made as follows: active = hit-call score of the fitted dose curve at least 0.9, where 1 is the maximum; inconclusive = response in the unintended direction; inactive = score below 0.9.
These molecules were tested against human Constitutive Androstane Receptor (CAR), NR1I3 (gene 9970) (UniProt Q14994) (assay: NVS_NR_hCAR_Antagonist: NovaScreen (NVS) Nuclear Receptor Binding Assay for human Constitutive Androstane Receptor Antagonism (CAR) (AID 2283344)).
In short: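 Cell-free TR-FRET binding read 1 h after dosing, antagonist mode; loss of signal versus DMSO baseline. Primary screen in duplicate at a single 25 uM; actives retested in concentration series.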

human Constitutive Androstane Receptor (CAR), NR1I3 (gene 9970), sequence (Q14994 whole entry, looked up): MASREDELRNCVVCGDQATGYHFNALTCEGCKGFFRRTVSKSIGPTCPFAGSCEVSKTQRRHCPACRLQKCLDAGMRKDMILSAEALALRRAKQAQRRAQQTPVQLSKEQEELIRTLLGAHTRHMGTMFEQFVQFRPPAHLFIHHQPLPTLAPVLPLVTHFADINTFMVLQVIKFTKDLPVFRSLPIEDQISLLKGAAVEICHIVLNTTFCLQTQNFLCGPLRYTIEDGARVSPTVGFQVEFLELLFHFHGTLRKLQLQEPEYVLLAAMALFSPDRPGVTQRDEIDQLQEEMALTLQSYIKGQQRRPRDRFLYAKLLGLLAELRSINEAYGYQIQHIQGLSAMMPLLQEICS

Compound	outcome	AC50
CC(C)(C)c1csc(-c2cc3cc(OCc4ccccc4CC(=O)O)ccc3o2)n1	inactive	
CC(=O)N1CCN(c2ccc(OC[C@H]3CO[C@](Cn4ccnc4)(c4ccc(Cl)cc4Cl)O3)cc2)CC1	inactive	
Cc1c2ccccc2c(C)c2c1ccc1ccccc12	inactive	
Clc1cc(Cl)c2c(c1)N=C1CCCCCN1C2	inactive	
CCN(CC)C(=O)c1cc(S(=O)(=O)Cc2ccccc2)c(N2CCC(c3ccccc3)CC2)cc1N(CC)CCN(C)C	inactive	
CC1=CC(=O)/C(=C(/C)O)C(=O)O1	inactive	
CN(C)C(=O)C1(N2CCCCC2)CCN(CC[C@@]2(c3ccc(Cl)c(Cl)c3)CN(C(=O)c3ccccc3)CCO2)CC1	inactive	
Cc1oc2c(NC(=O)c3c(Cl)cccc3Cl)cccc2c1C(C)(C)O		34.6 µM (active)

From PubChem BioAssay (EPA / NIEHS)
